Experiment [1] in a line: antimalarial activity against Dd2 strain (AID 2302;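 active means growth inhibition above 50% at the single 2 µM test dose, taken to imply half-maximal potency below 2 µM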;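 further: 0% = DMSO untreated growth and 100% = chloroquine plus artemisinin killed control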). Conditions: P. falciparum Dd2 in RBCs, LDH growth readout, 72 h; at 2 µM; active compounds read high.
Experiment [2] in a line: HepG2 cytotoxicity, primary screen, cytotoxicity control for P. falciparum antimalarial project, cell-based, ATP luminescence (AID 2303;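 active means inhibition above 50%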;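 further: 0% = DMSO wells and 100% = digitonin-killed cells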). The following applies: HepG2 viability, 24-48 h, at 10 µM, active compounds read high.
For experiment [3], the target named is L-lactate dehydrogenase (Plasmodium falciparum (isolate CDC / Honduras)) (UniProt Q27743). The experiment is described as follows: PfLDH activity inhibition – cell lysate, 3D7 strain, counter-screen for P. falciparum growth inhibition project (AID 2304).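 Further: 0% = vehicle and 100% = reference inhibitor.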 The following applies: P. falciparum 3D7 crude extract, LDH APAD/NBT absorbance; at 2 µM; active compounds read high. A general note: A counterscreen serves to expose hits that act by an unwanted route or on another target.

The nature of experiment [4]: inhibition of 3D7 malaria parasite growth – strain 3D7 (AID 2306).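 Further: 0% = DMSO wells and 100% = chloroquine plus artemisinin control wells.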 Conditions: P. falciparum 3D7 erythrocytic growth, LDH absorbance, 72 h; at 2 µM; active compounds read high.
Experiment [5] addresses Calcium-dependent protein kinase 1 (Plasmodium falciparum (isolate 3D7)) (UniProt P62344). The experiment is described as follows: PfCDPK1 kinase inhibitors, biochemical, TCAMS library (AID 1159585; cut-off not given, nearly all actives have IC50 up to about 0.98 µM;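 further: inhibitors leave more ATP so luminescence rises with inhibition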). Conditions: recombinant PfCDPK1, Kinase-Glo ATP depletion luminescence. (In general: Kinase-Glo reads ATP consumption through a luciferase reaction.)
Experiment [6] addresses Plasmodium falciparum protein kinase 6 (PK6, PF3D7_1337100) (UniProt Q8IDW1). The experiment is described as follows: PfPK6 kinase inhibitors, biochemical, TCAMS library (AID 1159586). The following applies: recombinant PfPK6, Kinase-Glo ATP depletion luminescence.
Experiment [7] deals with Protein kinase 7 (PK7), Plasmodium falciparum 3D7 (PF3D7_0213400) (UniProt Q7YTF7). Put plainly: inhibition of Plasmodium PK7 catalytic activity – biochemical, TCAMS antimalarial set, Kinase-Glo luminescence (AID 1159587). Conditions: recombinant PfPK7, Kinase-Glo ATP depletion luminescence.
Experiment [8] addresses Calcium-dependent protein kinase 4 (Plasmodium falciparum (isolate 3D7)) (UniProt Q8IBS5). Put plainly: PfCDPK4 kinase inhibitors, biochemical, TCAMS library (AID 1159588; cut-off not given, nearly all actives have IC50 up to about 0.91 µM). The following applies: recombinant PfCDPK4, Kinase-Glo ATP depletion luminescence.

SMILES strings stand for the structures. Unmarked numbers belong to inactive results. For some of these results: Results with a measured potency or affinity are listed apart. The source made the active and inactive calls. Unless noted, how the calls were made is not given here.

L-lactate dehydrogenase (Plasmodium falciparum (isolate CDC / Honduras)), sequence (Q27743 whole entry, looked up): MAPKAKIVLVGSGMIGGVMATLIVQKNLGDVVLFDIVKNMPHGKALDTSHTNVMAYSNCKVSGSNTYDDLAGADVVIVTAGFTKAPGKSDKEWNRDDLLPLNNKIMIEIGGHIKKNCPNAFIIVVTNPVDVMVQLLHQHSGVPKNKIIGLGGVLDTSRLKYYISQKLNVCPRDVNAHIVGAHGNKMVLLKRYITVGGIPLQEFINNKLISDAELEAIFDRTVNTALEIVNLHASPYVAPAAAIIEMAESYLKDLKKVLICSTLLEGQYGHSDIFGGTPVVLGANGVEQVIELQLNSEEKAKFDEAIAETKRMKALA
Protein kinase 7 (PK7), Plasmodium falciparum 3D7 (PF3D7_0213400), sequence (Q7YTF7 1-343): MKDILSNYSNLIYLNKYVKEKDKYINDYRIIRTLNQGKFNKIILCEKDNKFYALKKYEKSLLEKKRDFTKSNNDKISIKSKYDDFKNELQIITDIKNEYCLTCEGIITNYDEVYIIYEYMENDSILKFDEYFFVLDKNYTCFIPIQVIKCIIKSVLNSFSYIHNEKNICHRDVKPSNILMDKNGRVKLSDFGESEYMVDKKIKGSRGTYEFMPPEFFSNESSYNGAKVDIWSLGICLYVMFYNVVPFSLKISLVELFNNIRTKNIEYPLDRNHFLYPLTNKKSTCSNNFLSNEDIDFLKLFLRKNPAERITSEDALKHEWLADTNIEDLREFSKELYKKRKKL
Plasmodium falciparum protein kinase 6 (PK6, PF3D7_1337100), sequence (Q8IDW1 1-305): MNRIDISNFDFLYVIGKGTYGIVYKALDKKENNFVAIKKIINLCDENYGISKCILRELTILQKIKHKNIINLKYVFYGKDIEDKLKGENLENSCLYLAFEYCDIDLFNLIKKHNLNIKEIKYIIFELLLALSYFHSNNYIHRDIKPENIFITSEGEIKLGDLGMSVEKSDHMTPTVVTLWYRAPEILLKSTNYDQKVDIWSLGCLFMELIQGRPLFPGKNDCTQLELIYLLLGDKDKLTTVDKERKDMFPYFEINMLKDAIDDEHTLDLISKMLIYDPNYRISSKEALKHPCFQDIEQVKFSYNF
Calcium-dependent protein kinase 4 (Plasmodium falciparum (isolate 3D7)), sequence (Q8IBS5 whole entry, looked up): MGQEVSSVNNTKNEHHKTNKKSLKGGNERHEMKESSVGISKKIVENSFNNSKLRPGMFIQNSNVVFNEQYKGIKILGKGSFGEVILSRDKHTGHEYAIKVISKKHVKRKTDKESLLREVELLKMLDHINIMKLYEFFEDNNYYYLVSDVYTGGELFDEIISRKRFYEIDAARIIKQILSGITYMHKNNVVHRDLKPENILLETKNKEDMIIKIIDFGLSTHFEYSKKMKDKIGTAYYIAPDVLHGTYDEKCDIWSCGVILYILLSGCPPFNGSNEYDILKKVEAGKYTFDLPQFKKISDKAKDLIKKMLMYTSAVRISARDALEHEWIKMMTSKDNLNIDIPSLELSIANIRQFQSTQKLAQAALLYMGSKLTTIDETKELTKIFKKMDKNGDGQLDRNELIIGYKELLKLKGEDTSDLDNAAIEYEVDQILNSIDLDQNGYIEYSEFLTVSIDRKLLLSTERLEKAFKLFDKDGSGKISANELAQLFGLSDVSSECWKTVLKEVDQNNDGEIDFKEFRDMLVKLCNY
Calcium-dependent protein kinase 1 (Plasmodium falciparum (isolate 3D7)), sequence (P62344 whole entry, looked up): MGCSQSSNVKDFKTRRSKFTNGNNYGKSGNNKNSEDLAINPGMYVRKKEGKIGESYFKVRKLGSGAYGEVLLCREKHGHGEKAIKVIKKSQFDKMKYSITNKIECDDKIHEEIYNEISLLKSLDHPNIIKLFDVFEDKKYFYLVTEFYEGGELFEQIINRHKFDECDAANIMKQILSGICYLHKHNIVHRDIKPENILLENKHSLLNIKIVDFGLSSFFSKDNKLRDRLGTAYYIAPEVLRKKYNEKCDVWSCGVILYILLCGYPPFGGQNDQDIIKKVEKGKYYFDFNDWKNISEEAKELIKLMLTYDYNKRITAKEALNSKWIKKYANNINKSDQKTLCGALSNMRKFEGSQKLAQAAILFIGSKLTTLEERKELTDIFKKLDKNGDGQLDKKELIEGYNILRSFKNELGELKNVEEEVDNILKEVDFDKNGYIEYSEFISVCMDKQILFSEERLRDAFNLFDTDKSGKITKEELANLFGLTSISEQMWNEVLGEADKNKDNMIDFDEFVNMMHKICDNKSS

The inhibition is the relative decrease from the control value, in per cent. As to `COc1ccc(CN2CCC(N3CC(c4ccccc4)(c4ccccc4)OCC3=O)C2)c(O)c1` (stereo not given), the growth inhibition was 27% in experiment [1] and 96% (active) in experiment [4]. The inhibition in experiment [2] was 10%; in experiment [3] it was 3%. The outcome in experiment [5], in experiment [6], in experiment [7] and in experiment [8] was inactive.

In the case of `CC(C)CCN1CCC(Oc2ccc(NC(=O)c3ccc4ncccc4c3)cc2Cl)C1` (stereo not given), the growth inhibition in experiment [1] was 14%; in experiment [4], 95% (active). Further, the values for the inhibition in experiment [2] and in experiment [3] were 33% and -4%, respectively. The result in experiment [5], in experiment [6], in experiment [7] and in experiment [8] was inactive.

`O=C(NCC1CCC(C(=O)NCCN2CCCCC2)CC1)c1ccc(O)c(-c2ccc(Cl)c(Cl)c2)c1` (stereo not given): the growth inhibition in experiment [1] is 22%; in experiment [4], 91% (active). Moreover, the inhibition is -5% in experiment [2] and -1% in experiment [3]. Also, the outcome in experiment [5], in experiment [6], in experiment [7] and in experiment [8] was inactive.

`O=C(NCCCCN1CCC(c2ccc3c(c2OCCO)CCCC3)CC1)c1ccc(-c2ccc(C(F)(F)F)cc2)cc1`: the growth inhibition in experiment [1] is 38%; in experiment [4] it was 98% (active). Further, the inhibition in experiment [2] was 100% (active); in experiment [3], 6%. Further, the outcome in experiment [5], in experiment [6], in experiment [7] and in experiment [8] was inactive.

Consider `CC(=O)Nc1ccc(CN2CCN(C(c3ccc(F)cc3)c3ccc(F)cc3)CC2)cc1`, for which the growth inhibition is 79% (active) in experiment [1] and 93% (active) in experiment [4]. The figures for the inhibition in experiment [2] and in experiment [3] were 4% and 0%, respectively. Further, the result in experiment [5], in experiment [6], in experiment [7] and in experiment [8] was inactive.

For the molecule `O=C(/C=C/c1ccc(Br)cc1)NCCCCCN1CCC(c2c[nH]c3ccccc23)CC1`, the growth inhibition in experiment [1] was 19%; in experiment [4], 99% (active). In addition, the inhibition in experiment [2] is 73% (active); in experiment [3] it was -2%. The result in experiment [5], in experiment [6], in experiment [7] and in experiment [8] was inactive.

`CNc1nc(NN=Cc2cc3c(cc2[N+](=O)[O-])OCO3)nc(Nc2cccc(C(F)(F)F)c2)n1`: the growth inhibition in experiment [1] is 60% (active); in experiment [4], 101% (active). The inhibition in experiment [2] was -1%; in experiment [3] it was 2%. Moreover, the outcome in experiment [5], in experiment [6], in experiment [7] and in experiment [8] was inactive.

Take `CCc1c(C)nc(-n2nc(C)cc2NC(=O)C(CC)c2ccccc2)[nH]c1=O` (stereo not given): the growth inhibition in experiment [1] was 93% (active); in experiment [4], 97% (active). Moreover, the inhibition in experiment [2] was 41%; in experiment [3], -1%. Also, the outcome in experiment [5], in experiment [6], in experiment [7] and in experiment [8] was inactive.

As to `CCN1CCC(NCc2ccc(-c3ccc(Cl)s3)cc2)CC1`, the growth inhibition is 23% in experiment [1] and 96% (active) in experiment [4]. Besides, the values for the inhibition in experiment [2] and in experiment [3] were 42% and -4%, respectively. The outcome in experiment [5], in experiment [6], in experiment [7] and in experiment [8] was inactive.

For the molecule `Cc1cc(O)c(CN(C)Cc2ccc3c(c2)OCCO3)cc1C(C)C`, the values for the growth inhibition in experiment [1] and in experiment [4] were 47% and 98% (active), respectively. The inhibition is 10% in experiment [2] and -3% in experiment [3]. The result in experiment [5], in experiment [6], in experiment [7] and in experiment [8] was inactive.

With `CN1CCN(c2ccnc3ccc(NC(=O)Nc4ccc(Br)cc4)cc23)CC1`, the growth inhibition is 99% (active) in experiment [1] and 101% (active) in experiment [4]. Further, the inhibition was 12% in experiment [2] and -5% in experiment [3]. The outcome in experiment [5], in experiment [6], in experiment [7] and in experiment [8] was inactive.

Turning to `COc1ccc2nc(-c3ccccc3)cc(NCCN(C)C)c2c1`, the growth inhibition in experiment [1] was 23%; in experiment [4] it was 101% (active). In addition, the inhibition in experiment [2] is -1%; in experiment [3] it was -3%. Besides, the result in experiment [5], in experiment [6], in experiment [7] and in experiment [8] was inactive.

Take `CC(Cc1ccc(CNC(=O)NCc2ccc(CC(C)NCCc3cccc(Cl)c3)cc2)cc1)NCCc1cccc(Cl)c1` (stereo not given): the growth inhibition in experiment [1] was 44%; in experiment [4], 100% (active). Also, the inhibition in experiment [2] is 100% (active); in experiment [3], -4%. Moreover, the result in experiment [5], in experiment [6], in experiment [7] and in experiment [8] was inactive.

Regarding `O=C(Nc1ccsc1)Nc1cccc(-c2cccc(-c3nc4ccc(C(F)(F)F)cc4[nH]3)c2)c1`, the figures for the growth inhibition in experiment [1] and in experiment [4] were 101% (active) and 102% (active), respectively. Moreover, the results for the inhibition in experiment [2] and in experiment [3] were 76% (active) and -7%, respectively. For the same molecule, the result in experiment [5], in experiment [6], in experiment [7] and in experiment [8] was inactive.

Take `CC1CCC(NCc2ccc3c(CNC4CCC(C)CC4)c(O)ccc3c2O)CC1` (stereo not given): the figures for the growth inhibition in experiment [1] and in experiment [4] were 99% (active) and 101% (active), respectively. Further, the inhibition in experiment [2] is 4%; in experiment [3], -2%. The outcome in experiment [5], in experiment [6], in experiment [7] and in experiment [8] was inactive.

Take `N#Cc1cccc([C@H](O)[C@@H]2CN(CCC3CCCCC3)CC[C@@]2(O)c2ccccc2)c1`: the growth inhibition in experiment [1] was 100% (active); in experiment [4] it was 98% (active). Moreover, the inhibition in experiment [2] is -5%; in experiment [3], 3%. In addition, the outcome in experiment [5], in experiment [6], in experiment [7] and in experiment [8] was inactive.

As for `O=C(NCC1CCN(CC2CCCCC2)C1)c1cc(-c2cccc(C(F)(F)F)c2)cs1` (stereo not given), the values for the growth inhibition in experiment [1] and in experiment [4] were 21% and 96% (active), respectively. Moreover, the inhibition was 47% in experiment [2] and -3% in experiment [3]. The outcome in experiment [5], in experiment [6], in experiment [7] and in experiment [8] was inactive.

Turning to `COCCCNC(=O)C1CCN(C(c2ccc(Cl)cc2)c2ccc(Cl)cc2)CC1`, the growth inhibition in experiment [1] is 63% (active); in experiment [4], 91% (active). The inhibition was 5% in experiment [2] and 0% in experiment [3]. The outcome in experiment [5], in experiment [6], in experiment [7] and in experiment [8] was inactive.

`COc1ccc(OCCCCON2C(N)=NC(N)=NC2(C)C)cc1`: the figures for the growth inhibition in experiment [1] and in experiment [4] were 95% (active) and 92% (active), respectively. The inhibition in experiment [2] was 54% (active); in experiment [3] it was 4%. In addition, the result in experiment [5], in experiment [6], in experiment [7] and in experiment [8] was inactive.

Consider `COc1cc2ncnc(Nc3ccc(OCc4ccccc4)c(I)c3)c2cc1OC`, for which the growth inhibition in experiment [1] was 62% (active); in experiment [4], 98% (active). Also, the inhibition in experiment [2] is 11%; in experiment [3] it was 5%. The result in experiment [5], in experiment [6], in experiment [7] and in experiment [8] was inactive.

(Values after PubChem BioAssay.)
